The text below walks through data of PubChem BioAssay (NCATS).

A word on the viability: it is a read-out of living cells in per cent, often relative to untreated cells.

Experiment [1] deals with Cellular tumor antigen p53 (Homo sapiens) (UniProt P04637). Put plainly: Primary qHTS for small molecule compounds that upregulate eGFP-tagged delta133p53alpha (in N-terminal) cells. (AID 2060322).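 For activation: cells pre-induced with doxycycline then dosed without doxycycline; series mostly up to about 56 µM; 0% = DMSO vehicle and 100% = reference activator.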 Note: nearly all actives have a fitted effect of over 75% in size. Note: potency is the fitted concentration of half-maximal effect. The settings on record: NCI-H358 eGFP-delta133p53alpha fluorescence, 24 h; activation: stronger effect = higher value. The gist of the method: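 NCI-H358 cells pre-induced 24 h with 10 ng/ml doxycycline for eGFP-delta133p53alpha, plated dox-free and exposed 24 h at 37C to titrated compounds. Fixed, Hoechst-stained; gated GFP peak intensity by laser scanning cytometry, normalized to DMSO (0%) and 57.5 uM 5-azacytidine (100%).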
Chain of Cellular tumor antigen p53 (Homo sapiens) (P04637 whole entry, looked up): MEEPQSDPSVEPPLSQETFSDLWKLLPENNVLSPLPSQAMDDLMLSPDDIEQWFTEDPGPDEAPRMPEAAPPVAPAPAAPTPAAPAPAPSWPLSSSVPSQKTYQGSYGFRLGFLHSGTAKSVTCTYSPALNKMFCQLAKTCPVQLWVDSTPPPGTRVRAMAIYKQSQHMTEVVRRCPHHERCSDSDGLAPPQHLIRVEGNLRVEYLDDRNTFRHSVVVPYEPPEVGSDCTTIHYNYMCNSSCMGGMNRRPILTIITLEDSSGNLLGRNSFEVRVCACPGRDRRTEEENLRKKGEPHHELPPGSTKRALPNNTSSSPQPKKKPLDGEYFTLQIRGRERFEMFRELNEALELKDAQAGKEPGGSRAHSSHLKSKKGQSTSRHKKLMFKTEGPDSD
For orientation: Quantitative high-throughput screening tests each substance at several concentrations.

For experiment [2] the target is unchanged. Put plainly: Primary qHTS for small molecule compounds that upregulate eGFP-tagged delta133p53alpha (in C-terminal) cells. (AID 2060324). Note: potency is the fitted concentration of half-maximal effect. The gist of the method:
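Concentration-response screen: compounds titrated onto pre-induced NCI-H358 D133p53a-eGFP cells, incubated one day, fixed with 3.5% PFA. Per-cell GFP peak intensity was gated, then normalized against intraplate controls.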

Experiment [3] deals with Aldehyde dehydrogenase, mitochondrial (Homo sapiens) (UniProt P05091). Put plainly: qHTS for Inhibitors of the Aldehyde Dehydrogenase Family (ALDH2) Validation screens (AID 2061302; active = well fitted inhibition curve with a large enough effect; title and protocol of this record describe different tests;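 note: plate controls were DMSO vehicle for no effect and maximal DPI positive control response for full effect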).
The nature of experiment [4]: BET inhibitor-based combinations targeting novel dependencies in MECOM-rearranged (r) AML: OCI-AML3 cell line (AID 2202232). Note: nearly all actives have a fitted effect of over 35% in size. Note: potency is the fitted concentration of half-maximal effect. The settings on record: Potency: OCI-AML3 viability. The method in brief: (§1)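 Cells were plated at 500 per well and exposed to an 11-point dose series of each drug for 48 hr. Viability was measured by CellTiter-Glo luminescence, normalized to DMSO and empty-well controls, and summarized as AUC and per-cell-line Z-AUC.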

Experiment [5] is described as follows: BET inhibitor-based combinations targeting novel dependencies in MECOM-rearranged (r) AML: HNT-34 cell line (AID 2202234). Note: nearly all actives have a fitted effect of over 35% in size. Note: potency is the fitted concentration of half-maximal effect. The gist of the method: (§2)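 Activity is given as area under the curve and as Z-AUC, mean-centred within each cell line. It comes from 11-point dose curves normalized to DMSO and empty wells. CellTiter-Glo luminescence was read after 48 hr drug exposure of 500 cells/well.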

Experiment [6] can be described thus: BET inhibitor-based combinations targeting novel dependencies in MECOM-rearranged (r) AML: UCSD-AML1 cell line (AID 2202235). Note: nearly all actives have a fitted effect of over 40% in size. Note: potency is the fitted concentration of half-maximal effect. The method in brief:
as §2

The nature of experiment [7]: BET inhibitor-based combinations targeting novel dependencies in MECOM-rearranged (r) AML: AML-191 cell line (AID 2202236; note: nearly all actives have a fitted effect of over 35% in size; note: potency is the fitted concentration of half-maximal effect). The gist of the method: as §1
Experiment [8] in a line: BET inhibitor-based combinations targeting novel dependencies in MECOM-rearranged (r) AML: AML-194 cell line (AID 2202237; note: nearly all actives have a fitted effect of over 40% in size; note: potency is the fitted concentration of half-maximal effect). The gist of the method:
as §1

Experiment [9] can be described thus: BET inhibitor-based combinations targeting novel dependencies in MECOM-rearranged (r) AML: SET-2 cell line (AID 2202231).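 For viability: plate controls were DMSO treated cells for no effect and wells without cells for full effect.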 Note: nearly all actives have a fitted effect of over 35% in size. Note: potency is the fitted concentration of half-maximal effect. The settings on record: SET-2 AML cells viability, CellTiter-Glo luminescence, 48 h; viability: stronger effect = lower value, concentration not given here. The gist of the method:
as §1

Experiment [10] in a line: BET inhibitor-based combinations targeting novel dependencies in MECOM-rearranged (r) AML: MV-4-11 cell line (AID 2202233). Note: nearly all actives have a fitted effect of over 45% in size. Note: potency is the fitted concentration of half-maximal effect. The method in brief:
as §2

Experiment [11] deals with Retinal dehydrogenase 2 (Homo sapiens) (UniProt O94788). Put plainly: qHTS for Inhibitors of the Aldehyde Dehydrogenase Family (ALDH1A2) Confirmation screens (AID 2061314). Note: nearly all actives have a fitted effect of over 65% in size. Note: potency is the fitted concentration of half-maximal effect.
For experiment [12], the target named is Retinaldehyde dehydrogenase 3 (Homo sapiens) (UniProt P47895). Put plainly: qHTS for Inhibitors of the Aldehyde Dehydrogenase Family (ALDH1A3) Validation screen (AID 2061312). Note: % is set by controls: 0 for no effect and ±100 for the full control effect; nearly all actives have a fitted effect of over 45% in size.
The target of experiment [13] is Aldehyde dehydrogenase, mitochondrial (Homo sapiens) (UniProt P05091). Put plainly: qHTS for Inhibitors of the Aldehyde Dehydrogenase Family (ALDH2) Confirmatory screens (AID 2061303; active = well fitted inhibition curve with a large enough effect; title and protocol of this record describe different tests; note: % is set by controls: 0 for no effect and ±100 for the full control effect; nearly all actives have a fitted effect of over 45% in size).
Experiment [14] deals with Retinaldehyde dehydrogenase 3 (Homo sapiens) (UniProt P47895). Put plainly: qHTS for Inhibitors of the Aldehyde Dehydrogenase Family (ALDH1A3) Confirmatory screens (AID 2061311). Note: nearly all actives have a fitted effect of over 60% in size. Note: potency is the fitted concentration of half-maximal effect.
Experiment [15] deals with Aldehyde dehydrogenase 1A1 (Homo sapiens) (UniProt P00352). Put plainly: qHTS for Inhibitors of the Aldehyde Dehydrogenase Family (ALDH1A1) Confirmatory screens (AID 2061316). Note: nearly all actives have a fitted effect of over 65% in size. Note: potency is the fitted concentration of half-maximal effect.
The nature of experiment [16]: qHTS for Inhibitors of the Aldehyde Dehydrogenase Family (ALDH1A2, ALDH1A3, ALDH2, ALDH3A1) (AID 2061307). For Potency: test system not described further here; potency is the fitted concentration of half-maximal effect. Note: nearly all actives have a fitted effect of over 50% in size.
Experiment [17] concerns the target Retinaldehyde dehydrogenase 3 (Homo sapiens) (UniProt P47895). Put plainly: qHTS for Inhibitors of the Aldehyde Dehydrogenase Family (ALDH1A3) Primary screen (AID 2061315).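 Note: plate controls were DMSO vehicle for no effect and reference inhibitor for full effect.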

“And” between values parts separate entries of the source, which are not always exact repeats. Equal values may be shown once. Inconclusive results are not listed. Values without a mark were called inactive. The source made the active and inactive calls. Unless noted, calls come from the whole dose curve; as a rule, active = well fitted curve in the direction sought with a large enough effect; inconclusive = small, poorly fitted or top-dose-only effect, or another doubt; inactive = no such curve, though single readings can be large; an effect the other way counts as inactive or inconclusive.

With `O=Nc1c(-c2c(O)[nH]c3cc(Br)ccc23)[nH]c2ccccc12`, the activation in experiment [1] is 17.1% and -39.3%. In addition, the Potency entry in experiment [2] and in experiment [3] was “inactive” throughout. The Potency in [4] is 11.8 µM (active); in experiment [5], 2.63 µM (active); in [6], 13.2 µM (active); in experiment [7], 14.8 µM (active); in experiment [8] it was 14.8 µM (active).

As to `O=C1Nc2ccc(I)cc2/C1=C/c1cc(Br)c(O)c(Br)c1`, in experiment [1], the activation was -56.5%. In addition, the Potency is 19 µM (active) in experiment [2] and 18.6 µM (active) in [7]. The Potency result in experiment [3], in experiment [4], in experiment [10] and in experiment [8] was “inactive” in each case. In experiment [9], the viability is 96.6%.

As for `CCN1CCc2nc(N)oc2CC1`, the activation in [1] was -8.37% and -17.5%. Further, the Potency result in [2], in experiment [3] and in experiment [11] was “inactive” in each case.

With `Clc1ccc2nsnc2c1NC1=NCCN1`, the activation in experiment [1] was 17.5% and 19.5%. Further, the Potency entry in [2], in [3], in experiment [4], in experiment [5], in experiment [6] and in [7] was “inactive” in each case. The Potency result in experiment [8] was “inactive”. Further, the viability in experiment [9] was 111%.

Consider `O=c1cc(N2CCOCC2)oc2c(-c3ccccc3)cccc12`, for which the activation in experiment [1] is 3.72% and -10.8%. Moreover, the Potency entry in experiment [2] and in experiment [3] was “inactive” in each case. The Potency in experiment [10] was 13.2 µM (active).

For `NC(=O)C1=CN(C2OC(COP(=O)(O)OP(=O)(O)OC[C@H]3O[C@@H](n4cnc5c(N)ncnc54)[C@H](OP(=O)(O)O)[C@@H]3O)C(O)C2O)C=CC1` (stereo partly drawn), in experiment [1], the activation was -2.48%. In addition, the Potency entry in [2] and in [12] was “inactive” each time.

For the compound `NC(=O)OCC(COC(N)=O)c1ccccc1`, the activation in experiment [1] is -10.4% and 18.4% and 1.5%. The Potency result in [2], in experiment [3], in experiment [4], in experiment [10], in experiment [5] and in experiment [6] was “inactive” in each case. For the same compound, the Potency entry in [7] and in experiment [8] was “inactive” in each case. In addition, the viability in experiment [9] is 119%.

With `CC(C)(C)C(=O)Oc1ccc(S(=O)(=O)Nc2ccccc2C(=O)NCC(=O)O)cc1`, the activation in experiment [1] was -5.86% and -2.63% and -11.2%. The Potency result in experiment [2], in experiment [3], in experiment [4], in experiment [10], in [5] and in experiment [6] was “inactive” each time. In addition, the Potency entry in experiment [7] and in experiment [8] was “inactive” in each case. The viability in [9] was 111%.

For the compound `CN(C)C/C=C(/c1ccc(Br)cc1)c1cccnc1`, the activation in experiment [1] was -2.82% and -52.8%. In addition, the Potency result in experiment [2], in experiment [13], in [14] and in experiment [15] was “inactive” each time.

Take `COc1ccccc1N1CCN(CC(O)COc2cccc3ccccc23)CC1` (stereo not drawn): the activation in experiment [1] is 17.1% and 24.3% and -36.9%. Moreover, the Potency result in experiment [2], in experiment [3] and in experiment [8] was “inactive” throughout. Also, the Potency was 13.2 µM (active) in [9], 14.8 µM (active) in [10], 5.25 µM (active) in [6] and 9.34 µM (active) in experiment [7].

For `COc1cc(/C=C(\C#N)C(=O)Nc2nnc(C(F)(F)F)s2)ccc1OCc1ccc(C(F)(F)F)cc1C(F)(F)F`, in [1], the activation is -42%. In addition, the Potency entry in experiment [2], in experiment [13], in experiment [16], in experiment [11], in experiment [15] and in experiment [5] was “inactive” throughout. For the same compound, the Potency entry in experiment [6], in [7] and in experiment [8] was “inactive” in each case. Also, the viability in experiment [9] was 111%.

`O=C(c1ccccc1)c1ccc2n1CCC2C(=O)O` (stereo not drawn): the activation in experiment [1] was -6.21% and -3.1%. Besides, the Potency entry in [2], in experiment [3], in experiment [4], in [10], in experiment [5] and in experiment [6] was “inactive” each time. Moreover, the Potency entry in [7] and in [8] was “inactive” throughout. Moreover, the viability in [9] was 104%.

On to `Cc1ccc2c(c1)C(N1CCN(C)CC1)=Nc1cccnc1N2`, for which the activation in experiment [1] was 13.7%. Further, the Potency entry in [2] and in [3] was “inactive” throughout. In experiment [15], the Potency was 12.7 µM (active).

For the compound `Brc1c(NC2=NCCN2)ccc2nccnc12`, the activation in experiment [1] was -0.565% and -20%. Further, the Potency result in experiment [2] was “inactive”. The Potency in experiment [16] was 11.3 µM (active); in experiment [14], 5.65 µM (active); in experiment [11], 8.96 µM (active); in experiment [15], 11.3 µM (active).

With `Cc1ccc(S(=O)(=O)N[C@@H](Cc2ccccc2)C(=O)CCl)cc1`, the Potency in experiment [1] was 24.3 µM (active); in [2] it was 26.9 µM (active); in experiment [15] it was 0.565 µM (active); in [4], 16.6 µM (active); in experiment [10], 13.2 µM (active); in [5] it was 13.2 µM (active). The Potency was 20.9 µM (active) in experiment [7] and 23.5 µM (active) in experiment [8]. For the same compound, in experiment [3], the Potency result was “inactive”.

Regarding `CC[C@@]1(O)C(=O)OCc2c1cc1n(c2=O)Cc2cc3c(CN(C)C)c(O)ccc3nc2-1`, the Potency was 24.6 µM (active) and 3.38 µM (active) in [1]; 6.75 µM (active) in [2]; 0.0372 µM (active) in experiment [9]; 0.0186 µM (active) in experiment [4]; 0.0118 µM (active) in experiment [10]; 0.0166 µM (active) in experiment [6]. For the same compound, the Potency in experiment [7] is 0.0209 µM (active). The Potency result in experiment [3] and in experiment [17] was “inactive” each time.

For `CCN(CC)CCn1c(=O)c(Cc2ccc(OC)cc2)nc2ccccc21`, the activation in experiment [1] was 3.86% and 2.44%. For the same compound, the Potency result in experiment [2], in [3], in [4], in experiment [10], in experiment [5] and in [6] was “inactive” each time. The Potency entry in [7] and in experiment [8] was “inactive” in each case. Besides, the viability in experiment [9] is 107%.
